# Results from PMC4336329 (PLoS ONE, 2015).
# Out of some 310,000 compounds screened, about 14,000 (4.5%) showed an effect of 50% or more. The effect is printed as a negative number. The full list was thinned out, with strong results kept by preference.
# Biological target: human ether-à-go-go-related gene (hERG) potassium channel (human, UniProt Q12809)
# Test: primary screen, population patch clamp on CHO cells stably expressing hERG; higher = less effect of the substance
# 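Note: peak tail current of the secondary pulse compared with the same well before compound.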
# Chain of human ether-à-go-go-related gene (hERG) potassium channel (Q12809 whole entry, looked up): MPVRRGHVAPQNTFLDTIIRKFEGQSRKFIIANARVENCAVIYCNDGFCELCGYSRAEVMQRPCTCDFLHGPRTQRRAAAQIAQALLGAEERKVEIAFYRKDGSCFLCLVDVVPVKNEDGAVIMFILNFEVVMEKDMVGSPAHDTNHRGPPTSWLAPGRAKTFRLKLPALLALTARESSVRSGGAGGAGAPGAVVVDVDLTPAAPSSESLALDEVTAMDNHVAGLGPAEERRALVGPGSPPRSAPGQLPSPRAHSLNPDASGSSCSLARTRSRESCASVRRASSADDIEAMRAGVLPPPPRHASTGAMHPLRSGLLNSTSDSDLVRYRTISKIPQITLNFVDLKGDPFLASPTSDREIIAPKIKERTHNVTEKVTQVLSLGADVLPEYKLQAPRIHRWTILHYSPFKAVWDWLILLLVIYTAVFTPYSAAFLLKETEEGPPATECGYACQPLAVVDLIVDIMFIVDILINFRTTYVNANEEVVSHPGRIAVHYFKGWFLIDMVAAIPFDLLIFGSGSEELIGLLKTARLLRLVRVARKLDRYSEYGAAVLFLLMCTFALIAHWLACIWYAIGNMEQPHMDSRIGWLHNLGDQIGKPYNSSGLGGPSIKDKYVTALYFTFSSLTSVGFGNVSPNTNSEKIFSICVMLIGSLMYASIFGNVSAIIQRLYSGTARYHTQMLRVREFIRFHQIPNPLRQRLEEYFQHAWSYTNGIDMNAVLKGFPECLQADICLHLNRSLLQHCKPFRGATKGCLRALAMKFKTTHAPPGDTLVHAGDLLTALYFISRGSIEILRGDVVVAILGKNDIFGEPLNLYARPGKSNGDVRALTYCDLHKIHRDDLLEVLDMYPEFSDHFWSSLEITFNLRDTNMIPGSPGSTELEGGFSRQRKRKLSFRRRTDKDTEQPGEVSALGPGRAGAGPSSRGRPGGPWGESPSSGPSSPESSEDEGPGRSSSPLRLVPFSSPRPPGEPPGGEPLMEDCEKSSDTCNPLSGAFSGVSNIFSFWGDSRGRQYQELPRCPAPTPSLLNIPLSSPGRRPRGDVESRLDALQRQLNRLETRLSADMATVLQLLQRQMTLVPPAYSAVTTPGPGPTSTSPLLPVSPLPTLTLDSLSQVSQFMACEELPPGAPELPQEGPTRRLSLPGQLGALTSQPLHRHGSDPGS
row,SMILES,"hERG current change (%, negative = inhibition) at 10uM [%]"
1,Cc1cccc(C(=O)NCc2nnc3c4ccccc4c(-c4ccccc4)nn23)c1,-4.14
2,OCC1CCCN(Cc2cn(Cc3ccccc3)nc2-c2cc3ccccc3o2)C1 (centres unmarked),-41.9
3,CC(=O)c1ccc(N2CCN(C(=O)c3ccc(NC4=NC5CS(=O)(=O)CC5S4)cc3)CC2)cc1 (centres unmarked),-1.77
4,CC1CCN(S(=O)(=O)c2ccc3ncn(CC(=O)N4CCN(C)CC4)c(=O)c3c2)CC1,-16.3
5,Cc1ccc(Cl)cc1N1CCN(C(=O)CCCn2c(=O)c3cccn3c3cccnc32)CC1,-15.1
6,CCCCN(C)C1CCN(C(=S)Nc2ccc(OC)cc2)CC1,-26
7,COc1ccc(N2CC(C(=O)N3CCN(c4ccccc4)CC3)CC2=O)cc1 (centres unmarked),-41.6
8,Cc1cccc(OCC(=O)N2CCN(c3nnc(-c4ccccc4)c4ccccc34)CC2)c1,-69.7
9,O=C(O)c1ccc[nH]c1=S,10.3
10,CCOC(=O)C1CCCN(C(=O)c2cc(Nc3ccc(OC)c(OC)c3)nc3ccccc23)C1 (centres unmarked),-14.9
11,CCc1ccc(CNCCc2ccc(F)cc2)cc1,-72.8
12,COc1ccc(NC(=O)c2ccc(-c3ccc([N+](=O)[O-])cc3)o2)cc1,-33.1
13,CCOc1ccc(OCCC(=O)OC(C)C(=O)Nc2ccc(C(C)=O)cc2)cc1 (centres unmarked),8.72
14,N#Cc1nc(-c2ccc(F)cc2)oc1N1CCN(C(=O)c2ccco2)CC1,-75.2
15,CCn1c(-c2csc(C(C)C)c2)n[nH]c1=S,37.1
16,CCn1c(-c2cc(-c3ccc(OC(C)C)cc3)nc3ccccc23)n[nH]c1=S,2.71
17,Cn1c(N2CCOCC2)nc2c1c(=O)n(Cc1ccc(Cl)cc1)c(=O)n2C,-54.5
18,Cc1cccc(NC(=O)c2nc[nH]c2C(=O)NCC(=O)OCc2ccccc2)c1,9.54

row,SMILES,"hERG current change (%, negative = inhibition) at 10uM [%]"
1,COc1ccc(C(=O)Nc2ccccc2C(=O)NCC2CCCO2)cc1 (centres unmarked),4.28
2,Cc1[nH]c2c(C)cccc2c1CN1CCC(CO)(Cc2ccccc2)CC1,-62.2
3,CN1CCN(C(c2ccccc2)c2ccc(Cl)cc2)CC1.Cl (centres unmarked),-60.9
4,O=C(/C=C/c1ccccc1)NC(=S)Nc1ccc(CN2CCOCC2)cc1,-18.9
5,Cc1cc(-c2nnco2)c(C)n1-c1ccccc1,-1.71
6,O=C(CSc1nnc(Cn2cnc3ccccc32)o1)c1ccccc1,-7.21
7,N#Cc1ccc(Nc2nc(-c3ccc(O)cc3O)cs2)cc1C(F)(F)F,11.9
8,CCCn1nnnc1NC(=O)COc1ccc(CC)cc1,-3.02
9,COc1ccc(OCc2nnc(SCC(=O)N3CCCc4ccccc43)n2-c2ccc(C)cc2)cc1,-3.12
10,O=C(O)C(=O)O.c1ccc(COc2ccc(OCCN3CCCCC3)cc2)cc1,-70.2
11,COc1ccc(C(=O)N2CCN(c3ccc(N4CCOCC4)nn3)CC2)cc1OC,8.55
12,O=C(c1ccc(Cn2c(=O)[nH]c3ccsc3c2=O)cc1)N1CCN(c2ccccc2)CC1,7.23
13,O=C(CN1CCN(CCO)CC1)Nc1ccc(Cl)cc1C(=O)c1ccccc1,-72.8
14,Cc1ccc(S(=O)(=O)NCCC(=O)OCc2ccc([N+](=O)[O-])cc2)cc1C,-42.3
15,CCc1ccc2oc(-c3ccc(NC(C)=O)cc3)nc2c1,10.7
16,COC(=O)c1ccccc1NC(=O)CN1CCC(n2nnc3cc(F)ccc32)CC1,-14.3
17,O=C(NCc1ccccc1)c1ccc2c(=O)n(CC3CCCO3)c(=S)[nH]c2c1 (centres unmarked),-2.39
